{
  "source": "PubChem BioAssay (NCI)",
  "note": "This is part of a sample that, as a whole, favours compounds with a hit. Of some 83,000 tested, about 20% had one in any assay.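 48-hour exposure, single concentration, 96-well plates; percent growth endpoint where 0 means no net growth. Active: below 10.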 A number with no mark means an inactive call. Calls of active or inactive are those of the source.",
  "data": [
    {"system": "EKVX NSCLC", "assay": "NCI-60 one-dose screen, 48 h (100 = growth as untreated, 0 = no growth, -100 = all killed)", "conditions": "10 µM unless noted", "values": [
      {"smiles": "O=C(NCc1ccc(Cn2c(=O)sn(-c3ccccc3)c2=O)cc1)OCc1ccc2c(Br)cc(Br)c(O)c2n1", "growth": "-92.3% (active)"},
      {"smiles": "N#CCCc1c[nH]c2ccccc12", "growth": "94.3%"},
      {"smiles": "C=CCCCCCCCCC(=O)OC(C)C", "growth": "101%"},
      {"smiles": "COc1cc2c(cc1OCCCCCOc1ccc(-n3c(C)nc4ccccc4c3=O)cc1)N=C[C@@H]1CCCN1C2=O", "growth": "-26.5% (active)"},
      {"smiles": "Cc1cccc(/C=C2\\N=C(c3ccccc3)N(c3ccc(S(N)(=O)=O)cc3)C2=O)c1", "growth": "92.1%"},
      {"smiles": "Clc1ccc(/C=N/Nc2nc3ccccc3s2)c(Cl)c1", "growth": "66.9%"},
      {"smiles": "CCOC(=O)COc1c(C)cc(SSc2cc(C)c(OCC(=O)OCC)c(C)c2)cc1C", "growth": "107%"},
      {"smiles": "Nc1nc(Nc2ccccc2)c2ncn(Cc3cc4c(cc3Br)OCO4)c2n1", "growth": "44.7%"},
      {"smiles": "CCOC(=O)c1c[nH]n2c(=S)ncnc12", "growth": "108%"},
      {"smiles": "CC1(C)CC[C@]2(C(N)=O)CC[C@]3(C)C(=CC[C@@H]4[C@@]5(C)C/C(=C/c6cccnc6)C(=O)C(C)(C)[C@@H]5CC[C@]43C)[C@@H]2C1", "growth": "1.54% [100 µM] (active)"},
      {"smiles": "O=[N+]([O-])c1cc(CCl)ccc1OCCBr", "growth": "104%"},
      {"smiles": "O=C1COCCN1c1ccc(Nc2nc(Cl)nc(N3CCOCC3)n2)cc1", "growth": "92.3%"},
      {"smiles": "O=C(OCc1ccc2c(Cl)cc(Cl)c(O)c2n1)N1CCNCC1", "growth": "33.1%"},
      {"smiles": "Cc1ccc(S(=O)(=O)NCCCNc2nccc(-c3c(-c4cccc(F)c4)nc4occn34)n2)cc1", "growth": "78.7%"}
    ]}
  ]
}
